The values below come from PubChem BioAssay (EPA / NIEHS).

The target in assay [1] is Androgen Receptor/SRC-1 Co-activator, AR (gene 367) (UniProt P10275). The assay is described as follows: OT_AR_ARSRC1_0960: Odyssey Thera (OT) 16-hour HEK293T Protein-Complementation Assay for Androgen Receptor/SRC-1 Co-activator (AID 2283353).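 Further: actives raise the signal above DMSO so potency reflects increased AR and SRC-1 complex.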 An outline of the steps:
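Sixteen-hour cell assay: Venus halves fused to AR and SRC-1 in HEK293T report binding. Images at 488/635 nm give an N/C ratio in the 488 nm channel over ≥400 cells, analysed as signal increase over DMSO.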

Assay [2] has the same target. The assay is described as follows: OT_AR_ARSRC1_0480: Odyssey Thera (OT) 8-hour HEK293T Protein-Complementation Assay for Androgen Receptor/SRC-1 Co-activator (AID 2283354).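 Further: hits raise the complementation signal above DMSO so AC50 marks enhancers.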 The gist of the method:
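After 8 h dosing, stably expressing HEK293T cells with split-Venus AR/SRC-1 fusions were imaged (488, 635nm). The 488nm N/C ratio per image gave the endpoint, analysed in the positive direction against DMSO.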

Another assay has as its target PGR (gene 5241) (UniProt P06401). The assay is described as follows: NVS_NR_hPR: NovaScreen (NVS) Nuclear Receptor Binding Assay for human Progestron Receptor (PR) (AID 2283360).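 Further: active means loss of bound radioligand signal versus DMSO baseline.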 An outline of the steps:
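Competitive displacement of a labelled radioligand from T47D-derived receptor protein is measured in a cell-free format. Initial testing uses 25 uM in duplicate, with positive and negative controls on every plate.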

In assay [3] the target is Estrogen receptor (Homo sapiens) + Estrogen receptor beta (Homo sapiens) (UniProt P03372+Q92731). The experiment in a line: OT_ER_ERaERb_1440: Odyssey Thera (OT) 24-hour HEK293T Protein-Complementation Assay for Estrogen Receptor-alpha/-beta Homodimer (AID 2283356).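 Further: heteromer of ER alpha and ER beta binding domains; hits raise reporter fluorescence and both agonists and antagonists give an increase.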 The gist of the method: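 Stable HEK293T PCA line, ERα LBD 310-547 + ERβ LBD 263-489 fused to reporter fragments; 24 h treatment; fluorescence read by laser scanning cytometry; positive fitting direction relative to DMSO.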

Assay [4] deals with Estrogen receptor beta (Homo sapiens) (UniProt Q92731). The experiment in a line: OT_ER_ERbERb_0480: Odyssey Thera (OT) 8-hour HEK293T Protein-Complementation Assay for Estrogen Receptor-beta/-beta Homodimer (AID 2283357).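 Further: active means signal gain over DMSO baseline.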 An outline of the steps:
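Fluorescence gain from complemented reporter fragments on ER-beta LBD homodimer in HEK293T was quantified against DMSO controls after 8 h treatment, fixation in 4% formaldehyde and Draq5 staining.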

The target in assay [5] is human Peroxisome Proliferator-activated Receptor alpha (PPARa), PPARA (gene 5465) (UniProt Q07869). The assay is described as follows: NVS_NR_hPPARa: NovaScreen (NVS) Nuclear Receptor Binding Assay for human Peroxisome Proliferator-activated Receptor alpha (PPARa) (AID 2283359).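 Further: activity means loss of TR-FRET signal versus DMSO baseline.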 An outline of the steps: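 One-hour incubation, cell-free extracted protein, TR-FRET binding readout; signal loss vs DMSO scored. Screen: 25 uM duplicates, confirmatory dose series for actives.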

The target of assay [6] is human Thyroid Receptor Alpha (TRa), THRA (gene 7067) (UniProt P10827). The assay is described as follows: NVS_NR_hTRa_Antagonist: NovaScreen (NVS) Nuclear Receptor Binding Assay for human Thyroid Receptor Alpha Antagonism (TRa) (AID 2283362). An outline of the steps: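 Extracted protein, cell-free; 1 h incubation after dosing; AlphaLISA chemiluminescence binding readout. DMSO = baseline/neg ctrl; signal loss = activity. Primary: duplicate, 25 uM; secondary: conc. series on actives.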

The target in assay [7] is Retinoic acid receptor alpha (Homo sapiens) (UniProt P10276). The assay is described as follows: NVS_NR_hRARa_Agonist: NovaScreen (NVS) Nuclear Receptor Binding Assay for human Retinoic Acid Alpha Receptor Agonism (RAR) (AID 2283361). An outline of the steps: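 Compounds screened at 25 uM, duplicate, then in concentration series if active. Detection: TR-FRET gain of signal versus DMSO after 2 h with cell-free extracted RARα.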

Assay [8] shares this target. The assay is described as follows: NVS_NR_hRAR_Antagonist: NovaScreen (NVS) Nuclear Receptor Binding Assay for human Retinoic Acid Alpha Receptor Antagonism (RAR) (AID 2283358). The gist of the method: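 Chemicals were first tested in duplicate at 25 uM, then actives in concentration series, in a cell-free TR-FRET antagonist binding format. Measurements were taken 2 hours after dosing and loss of signal was evaluated against DMSO controls.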

Records with an inconclusive call do not appear. Active and inactive are the calls of the source. How the source made its calls: active means hit-call score of the fitted dose curve at least 0.9, where 1 is the maximum; inconclusive means response in the unintended direction; inactive means score below 0.9.

Chain of Estrogen receptor beta (Homo sapiens) (Q92731 whole entry, looked up, the tested form may be a part): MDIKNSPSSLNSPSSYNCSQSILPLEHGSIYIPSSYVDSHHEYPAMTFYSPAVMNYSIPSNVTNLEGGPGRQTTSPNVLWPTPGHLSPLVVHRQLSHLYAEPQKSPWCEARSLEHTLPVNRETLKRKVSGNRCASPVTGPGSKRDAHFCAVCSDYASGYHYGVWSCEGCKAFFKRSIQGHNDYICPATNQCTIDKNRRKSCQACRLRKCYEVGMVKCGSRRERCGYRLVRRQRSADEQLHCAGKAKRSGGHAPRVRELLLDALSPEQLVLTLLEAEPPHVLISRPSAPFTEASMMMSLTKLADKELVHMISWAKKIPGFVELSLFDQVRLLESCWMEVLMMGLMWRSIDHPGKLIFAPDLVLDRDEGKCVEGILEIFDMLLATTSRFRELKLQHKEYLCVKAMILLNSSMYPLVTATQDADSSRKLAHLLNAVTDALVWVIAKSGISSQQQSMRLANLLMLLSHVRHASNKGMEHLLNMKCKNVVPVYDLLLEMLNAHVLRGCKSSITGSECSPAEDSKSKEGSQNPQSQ
Chain of PGR (gene 5241) (P06401 whole entry, looked up): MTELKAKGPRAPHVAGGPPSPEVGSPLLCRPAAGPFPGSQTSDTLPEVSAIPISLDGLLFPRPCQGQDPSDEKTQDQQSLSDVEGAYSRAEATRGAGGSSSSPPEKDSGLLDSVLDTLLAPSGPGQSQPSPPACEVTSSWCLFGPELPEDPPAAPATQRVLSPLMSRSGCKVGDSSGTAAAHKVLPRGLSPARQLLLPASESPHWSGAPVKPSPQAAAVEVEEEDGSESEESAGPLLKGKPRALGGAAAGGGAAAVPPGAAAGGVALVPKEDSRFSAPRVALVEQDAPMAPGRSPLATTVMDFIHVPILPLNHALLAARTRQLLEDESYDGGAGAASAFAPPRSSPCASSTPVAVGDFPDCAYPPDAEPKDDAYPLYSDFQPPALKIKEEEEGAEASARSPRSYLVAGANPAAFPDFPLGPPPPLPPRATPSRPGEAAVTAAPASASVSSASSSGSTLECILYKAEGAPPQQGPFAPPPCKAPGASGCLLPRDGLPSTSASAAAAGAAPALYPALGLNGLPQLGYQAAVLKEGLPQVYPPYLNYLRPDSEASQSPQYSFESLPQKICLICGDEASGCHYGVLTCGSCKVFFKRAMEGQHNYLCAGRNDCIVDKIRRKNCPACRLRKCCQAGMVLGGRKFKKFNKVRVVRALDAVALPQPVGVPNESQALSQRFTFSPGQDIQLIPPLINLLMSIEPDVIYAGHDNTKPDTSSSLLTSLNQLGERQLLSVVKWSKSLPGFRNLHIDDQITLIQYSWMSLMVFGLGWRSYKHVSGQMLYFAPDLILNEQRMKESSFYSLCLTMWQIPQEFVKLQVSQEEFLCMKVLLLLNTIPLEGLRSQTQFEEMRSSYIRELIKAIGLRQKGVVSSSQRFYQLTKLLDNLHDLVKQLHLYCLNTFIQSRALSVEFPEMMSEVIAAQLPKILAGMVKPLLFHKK
Chain of Retinoic acid receptor alpha (Homo sapiens) (P10276 whole entry, looked up): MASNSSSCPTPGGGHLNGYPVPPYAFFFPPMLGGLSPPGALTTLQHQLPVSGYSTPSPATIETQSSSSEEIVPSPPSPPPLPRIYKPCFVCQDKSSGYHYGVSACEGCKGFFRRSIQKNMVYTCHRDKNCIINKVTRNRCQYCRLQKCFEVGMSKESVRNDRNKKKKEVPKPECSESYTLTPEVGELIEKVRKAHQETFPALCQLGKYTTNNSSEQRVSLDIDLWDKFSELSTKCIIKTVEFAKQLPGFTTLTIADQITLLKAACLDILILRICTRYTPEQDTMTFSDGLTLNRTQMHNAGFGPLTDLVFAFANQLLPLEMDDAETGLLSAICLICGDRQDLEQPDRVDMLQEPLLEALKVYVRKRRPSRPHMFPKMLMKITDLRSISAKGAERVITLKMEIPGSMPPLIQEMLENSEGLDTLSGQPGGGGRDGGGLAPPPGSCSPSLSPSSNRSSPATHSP
Chain of Estrogen receptor (Homo sapiens) + Estrogen receptor beta (Homo sapiens) (P03372 whole entry, looked up, the tested form may be a part): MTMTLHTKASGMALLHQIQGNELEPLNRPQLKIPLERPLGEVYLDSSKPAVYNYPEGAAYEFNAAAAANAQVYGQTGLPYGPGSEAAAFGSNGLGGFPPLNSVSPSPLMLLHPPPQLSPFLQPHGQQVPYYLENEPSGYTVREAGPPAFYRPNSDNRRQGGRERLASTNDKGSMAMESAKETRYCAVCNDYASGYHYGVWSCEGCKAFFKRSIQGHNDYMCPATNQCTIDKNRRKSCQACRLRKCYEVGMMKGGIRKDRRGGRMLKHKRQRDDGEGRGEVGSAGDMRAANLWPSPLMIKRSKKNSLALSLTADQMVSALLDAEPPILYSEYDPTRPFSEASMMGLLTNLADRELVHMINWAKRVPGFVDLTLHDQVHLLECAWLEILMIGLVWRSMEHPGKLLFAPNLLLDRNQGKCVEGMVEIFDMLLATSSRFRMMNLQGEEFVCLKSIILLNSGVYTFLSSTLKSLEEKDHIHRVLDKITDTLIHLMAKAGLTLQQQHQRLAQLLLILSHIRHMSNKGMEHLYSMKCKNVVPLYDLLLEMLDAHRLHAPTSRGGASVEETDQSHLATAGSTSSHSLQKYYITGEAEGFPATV
Chain of Estrogen receptor (Homo sapiens) + Estrogen receptor beta (Homo sapiens) (Q92731 whole entry, looked up, the tested form may be a part): as the sequence (Q92731 whole entry, looked up, the tested form may be a part) above
Chain of human Peroxisome Proliferator-activated Receptor alpha (PPARa), PPARA (gene 5465) (Q07869 whole entry, looked up): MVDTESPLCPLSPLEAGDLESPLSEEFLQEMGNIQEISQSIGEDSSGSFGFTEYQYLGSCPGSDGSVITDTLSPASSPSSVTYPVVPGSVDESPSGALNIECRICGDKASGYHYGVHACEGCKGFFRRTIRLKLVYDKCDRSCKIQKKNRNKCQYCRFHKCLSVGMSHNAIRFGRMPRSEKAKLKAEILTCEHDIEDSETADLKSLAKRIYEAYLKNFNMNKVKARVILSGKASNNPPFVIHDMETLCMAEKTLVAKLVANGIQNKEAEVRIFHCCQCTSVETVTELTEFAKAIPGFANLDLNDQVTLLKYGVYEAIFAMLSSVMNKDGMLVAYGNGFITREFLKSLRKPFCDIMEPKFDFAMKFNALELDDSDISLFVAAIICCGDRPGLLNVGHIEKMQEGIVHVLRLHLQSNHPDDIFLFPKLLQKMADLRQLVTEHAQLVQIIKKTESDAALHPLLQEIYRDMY
Chain of Androgen Receptor/SRC-1 Co-activator, AR (gene 367) (P10275 whole entry, looked up, the tested form may be a part): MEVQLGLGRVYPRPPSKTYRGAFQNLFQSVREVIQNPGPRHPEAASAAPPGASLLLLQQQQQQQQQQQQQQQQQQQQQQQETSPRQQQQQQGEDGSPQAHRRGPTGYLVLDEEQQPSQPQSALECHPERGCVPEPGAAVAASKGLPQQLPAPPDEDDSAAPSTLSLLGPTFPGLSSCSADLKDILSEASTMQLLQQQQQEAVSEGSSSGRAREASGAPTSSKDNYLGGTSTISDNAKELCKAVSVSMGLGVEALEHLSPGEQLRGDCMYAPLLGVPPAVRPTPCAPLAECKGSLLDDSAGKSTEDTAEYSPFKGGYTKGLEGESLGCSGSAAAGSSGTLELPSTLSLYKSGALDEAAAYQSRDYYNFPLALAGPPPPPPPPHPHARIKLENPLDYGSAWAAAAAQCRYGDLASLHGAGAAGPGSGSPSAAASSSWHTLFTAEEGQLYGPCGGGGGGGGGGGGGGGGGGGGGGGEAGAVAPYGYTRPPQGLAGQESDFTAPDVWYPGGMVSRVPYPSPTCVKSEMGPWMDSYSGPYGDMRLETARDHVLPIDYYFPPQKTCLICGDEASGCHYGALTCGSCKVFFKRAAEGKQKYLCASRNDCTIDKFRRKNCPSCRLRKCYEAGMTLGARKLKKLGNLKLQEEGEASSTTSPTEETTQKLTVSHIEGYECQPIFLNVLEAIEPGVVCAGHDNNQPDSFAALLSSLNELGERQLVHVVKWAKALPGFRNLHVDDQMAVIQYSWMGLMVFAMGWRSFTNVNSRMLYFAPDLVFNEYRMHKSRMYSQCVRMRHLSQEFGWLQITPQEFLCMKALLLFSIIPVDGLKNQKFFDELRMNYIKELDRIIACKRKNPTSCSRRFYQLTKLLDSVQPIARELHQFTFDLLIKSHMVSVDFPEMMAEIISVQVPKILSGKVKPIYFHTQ
Chain of human Thyroid Receptor Alpha (TRa), THRA (gene 7067) (P10827 whole entry, looked up): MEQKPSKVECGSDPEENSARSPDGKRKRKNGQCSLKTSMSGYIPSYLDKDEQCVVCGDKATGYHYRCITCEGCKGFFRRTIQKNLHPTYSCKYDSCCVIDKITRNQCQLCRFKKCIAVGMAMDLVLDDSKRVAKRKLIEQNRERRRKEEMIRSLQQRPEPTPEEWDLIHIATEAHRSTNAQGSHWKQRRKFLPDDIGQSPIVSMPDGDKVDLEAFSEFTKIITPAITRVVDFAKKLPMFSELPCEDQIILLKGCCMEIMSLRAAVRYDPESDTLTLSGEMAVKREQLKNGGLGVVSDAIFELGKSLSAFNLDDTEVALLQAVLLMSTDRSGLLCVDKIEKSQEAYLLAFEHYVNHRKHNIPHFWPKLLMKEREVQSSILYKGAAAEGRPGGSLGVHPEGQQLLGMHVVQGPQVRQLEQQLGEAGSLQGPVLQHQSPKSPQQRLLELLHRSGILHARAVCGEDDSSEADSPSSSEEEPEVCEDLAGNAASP

The term AC50 denotes the concentration at which the activity in the assay is half-maximal. `CN(C)C(=O)C1(N2CCCCC2)CCN(CC[C@@]2(c3ccc(Cl)c(Cl)c3)CN(C(=O)c3ccccc3)CCO2)CC1`: the AC50 in assay [1] is 11.8 µM (active); in assay [2], 16.6 µM (active). Besides, in the assay with PGR (gene 5241), the result was inactive.
On to `COCC(C)OCC(C)OCC(C)O` (stereo not given), for which the compound was called inactive (in assay [1]; in [2]; in assay [3]; in assay [4]; with PGR (gene 5241)).
As for `CCCC(=O)OCCC(C)C`, the call in assay [1] and in assay [2] was inactive. Besides, the AC50 with PGR (gene 5241) is 17.2 µM (active).
Regarding `OCCO`, the outcome in [1] and in assay [2] was inactive.
For the compound `CCCCCCCCOc1ccc(C(=O)c2ccccc2)c(O)c1`, the outcome in assay [5] was inactive.
`O=C1CCC(C2CCCCC2)CC1`: the call in assay [4] and in assay [6] was inactive.
Take `CC1(C)NC(=O)N(c2ccc([N+](=O)[O-])c(C(F)(F)F)c2)C1=O`: the result in assay [4] was inactive. Also, the AC50 with PGR (gene 5241) was 15.7 µM (active).
With `CC/C(=C(/CC)c1ccc(O)cc1)c1ccc(O)cc1`, the result (in [5]; with PGR (gene 5241)) was inactive.
Take `CCCCCCCCN(C)CCCCCCCC`: the result in the assay with PGR (gene 5241) was inactive.
Consider `OC12N=C(c3ccccc3)SC1Cc1cc(Cl)ccc12` (stereo not given), for which the outcome in assay [3], in [4] and in assay [5] was inactive.
In the case of `O=C1O[C@H]([C@@H](O)CO)C(O)=C1O`, the outcome in [4] was inactive.
With `CC1=CC(=O)/C(=C(/C)O)C(=O)O1`, the outcome (in [3]; in assay [4]; in the assay with PGR (gene 5241)) was inactive.
As for `Cc1ncc(CO)c(CO)c1O`, in the assay with PGR (gene 5241), the AC50 is 16.9 µM (active).
`CCCCCCCCOC(=O)c1cc(O)c(O)c(O)c1`: the AC50 in assay [3] is 13 µM (active); in assay [4], 12.4 µM (active); in assay [5], 19 µM (active).
Consider `CCCCOC(=O)CC(CC(=O)OCCCC)(OC(C)=O)C(=O)OCCCC`, for which the compound was classed as inactive in [4].
For `CC(C)(C)c1cc(/C=C2\SC(N)=NC2=O)cc(C(C)(C)C)c1O`, the call with PGR (gene 5241) was inactive.
As to `CN1C(=O)CC[C@H]1c1cccnc1`, the call (in [4]; in the assay with PGR (gene 5241)) was inactive.
As to `COc1cccc([C@H](O)C2CCN(CCc3ccc(F)cc3)CC2)c1OC`, the outcome in assay [3] and in assay [4] was inactive.
Consider `Clc1cc(Cl)c2c(c1)N=C1CCCCCN1C2`, for which the outcome (in [5]; with PGR (gene 5241)) was inactive.
Turning to `c1ccc2n[nH]nc2c1`, the call in assay [4] was inactive.
Consider `CC(=O)N1CCN(c2ccc(OC[C@H]3CO[C@](Cn4ccnc4)(c4ccc(Cl)cc4Cl)O3)cc2)CC1`, for which the result in assay [4] was inactive.
`CCO[Si](CCCNC(N)=O)(OCC)OCC`: the result in assay [3], in assay [4] and in [7] was inactive.
Turning to `CCCCCCCCCCCC[N+](C)(C)C`, the compound was classed as inactive in [4].
On to `CC(C)(O)c1ccc(CNC(=O)c2cccnc2Oc2ccc3nonc3c2)cc1`, for which the outcome (in [3]; in assay [4]; with PGR (gene 5241)) was inactive.
As to `CCCOC(=O)c1cc(O)c(O)c(O)c1`, the AC50 in [3] is 49 µM (active); in assay [4], 25.4 µM (active).
`CCCCCCCCCCCO`: the outcome in assay [3], in assay [4] and in assay [5] was inactive. The AC50 in [6] was 28.4 µM (active).
On to `O=C(OCCCCCCOC(=O)c1ccccc1)c1ccccc1`, for which the outcome in assay [7] was inactive.
With `c1ccc2ccccc2c1`, in assay [7], the result was inactive.
As for `CN1C(=O)N(c2ccccc2Br)Cc2cnc(Nc3ccc4c(c3)OCC(CO)O4)nc21` (stereo not given), the outcome in assay [3], in [4] and in assay [8] was inactive.
In the case of `CC[C@@H]1C[C@H](N(Cc2cc(C(F)(F)F)cc(C(F)(F)F)c2)C(C)=O)c2cc(C(F)(F)F)ccc2N1C(=O)OC(C)C`, the result (in assay [3]; in assay [4]; with PGR (gene 5241); in assay [7]) was inactive.
In the case of `CCN(CC)C(=O)c1cc(S(=O)(=O)Cc2ccccc2)c(N2CCC(c3ccccc3)CC2)cc1N(CC)CCN(C)C`, the call in assay [4] and in assay [7] was inactive.
For `CC(C)(c1cc(Br)c(O)c(Br)c1)c1cc(Br)c(O)c(Br)c1`, in assay [4], the outcome was inactive. The AC50 in assay [5] is 8.19 µM (active); with PGR (gene 5241), 23.9 µM (active).
For `CO[C@H]1/C=C/O[C@@]2(C)Oc3c(C)c(O)c4c(O)c(c(/C=N/N5CCN(C)CC5)c(O)c4c3C2=O)NC(=O)/C(C)=C\C=C\[C@H](C)[C@H](O)[C@@H](C)[C@@H](O)[C@@H](C)[C@H](OC(C)=O)[C@@H]1C`, the compound was classed as inactive in assay [4].
For the compound `CCCCCCCC[Si](OCC)(OCC)OCC`, the compound was classed as inactive in [4].
Take `O=c1[nH]sc2ccccc12`: the result in [3] and in assay [4] was inactive.
For `CCCCCCCCCCCCO`, the result (in [3]; in [4]; with PGR (gene 5241)) was inactive.
As to `Clc1ccccc1C(c1ccccc1)(c1ccccc1)n1ccnc1`, the result in assay [3] and in [4] was inactive.
Turning to `CCOC(=O)O[C@H](C)OC(=O)c1ccc2c(c1)cc(C(=O)NC1CCN(C(C)C)CC1)n2Cc1cc(-c2ccc(Cl)s2)on1`, the result in assay [3] and in assay [4] was inactive.
